In PubChem BioAssay (NCATS) one finds Potency data, which are given here for 24 compounds.

Each structure is given as a SMILES string. Results filed as inconclusive are left out. Activity calls are given as the source filed them. Calls follow the shape of the dose curve; as a rule, active = well fitted cell-killing curve with a large enough effect; inconclusive = small, poorly fitted or top-dose-only effect, or effect the other way; inactive = no such curve, though single readings can be large or run the other way.
Potency is read from the fitted curve at half-maximal effect.

This assay can be described thus: Quantitative High-Throughput drug screen in 47 multiple myeloma cell lines against the NCATS MIPE library collection: XG1_PLB cell viability assay (AID 1919866). Also: nearly all actives have a fitted effect of over 35% in size. Particulars: CellTiter-Glo ATP, 48 h; series mostly up to 45.8 µM. The text has this:
PI: Beverly A. Mock Ph.D.
Laboratory of Cancer Biology and Genetics,
Center for Cancer Research, National Cancer Institute,
National Institute of Health, Bethesda, Maryland
Drug resistance and disease progression are common in multiple myeloma (MM) patients, underscoring the need for new therapeutic combinations. […] We hypothesized that effective combinations would reduce MYC expression and enhance p16 activity. […] These preclinical data identify potentially useful drug combinations for evaluation in drug-resistant MM and reveal potential mechanisms of combined drug sensitivity.
Described herein is the primary MIPE qHTS used to cherrypick compounds. Validated compounds were then further tested for potential synergistic activiy.
[1] Peat TJ, Gaikwad SM, Dubois W, Gyabaah-Kessie N, Zhang S, Gorjifard S, Phyo Z, Andres M, Hughitt VK, Simpson RM, Miller MA, Girvin AT, Taylor A, Williams D, D'Antonio N, Zhang Y, Rajagopalan A, Flietner E, Wilson K, Zhang X, Shinn P, Klumpp-Thomas C, McKnight C, Itkin Z, Chen L, Kazandijian D, Zhang J, Michalowski AM, Simmons JK, Keats J, Thomas CJ, Mock BA. Drug combinations identified by high-throughput screening promote cell cycle transition and upregulate Smad pathways in myeloma. Cancer Lett. 2023 Aug 1;568:216284. doi: 10.1016/j.canlet.2023.216284. Epub 2023 Jun 24. PMID: 37356470; PMCID: PMC10408729.
SEQUENCE No. (e.g., 1, 2, 3, etc.); […] (e.g., Cells, Incubation, Reagent, etc.); VALUE and DESCRIPTION.
1; Cells; 5 uL; white, solid bottom 1536-well Greiner assay plate.
2; Compounds; 23 nL; Kalypsis pin tool (Wako USA) equipped with a 1536-well pin head to transfer to the assay plates.
3; Incubation; 48 hours; 37C incubation.
4; Reagent;5uL; CellTiter Glo (Promega).
5; Detector; 425V; Luminescence; Viewlux PerkinElmer.
NOTES (numbers refer to Sequence numbers above)
1. The cell-based screening methods employed in this study were like those previously published. Briefly, the corresponding myeloma cell lines were screened in 1,536-well plates with 500 cells, 5-uL per well for inhibition of cell viability (assessed by measuring ATP levels with CellTiterGlo).
2. NCATS MIPE 4.0 library of approved and investigational drugs were added using the Kalypsis pin tool. Wells treated with DMSO only for 100% viability and media only for 0% viability were used as controls.
3. The assay plates were covered and incubated for 48 hours in a 37C, 5% CO2 incubator with controlled humidity.
4. After 48 hours, CellTilter-GloTM luminescent substrate mix (Promega) reagent was added to the assay plate and plates we incubated for 5 min at room temperature.
5. Signal was measured as median relative luminescence units on a ViewLux (PerkinElmer) multiplate reader.
[1] Heske CM, Davis MI, Baumgart JT, Wilson K, Gormally MV, Chen L, Zhang X, Ceribelli M, Duveau DY, Guha R, Ferrer M, Arnaldez FI, Ji J, Tran HL, Zhang Y, Mendoza A, Helman LJ, Thomas CJ. Matrix Screen Identifies Synergistic Combination of PARP Inhibitors and Nicotinamide Phosphoribosyltransferase (NAMPT) Inhibitors in Ewing Sarcoma. Clin Cancer Res. 2017 Dec 1;23(23):7301-7311. doi: 10.1158/1078-0432.CCR-17-1121. Epub 2017 Sep 12. PMID: 28899971; PMCID: PMC6636827.
(In general: Cellular ATP, detected with luciferase, serves as a proxy for viable cell number.)
Turning to `CNCC(O)c1ccc(O)cc1` (centres undefined), the Potency entry is “inactive”.

Take `Fc1ccc(C(OCCN2CCN(CCCc3ccccc3)CC2)c2ccc(F)cc2)cc1`: the Potency is 7.43 µM (active).

As to `CN(C)CCc1ccc(O)cc1`, the Potency result is “inactive”. The same measure for `C=C(C)[C@H]1Cc2c(ccc3c2O[C@@H]2COc4cc(OC)c(OC)cc4[C@@H]2C3=O)O1`: 0.264 µM (active); for `COC[C@H]1OC(=O)c2coc3c2[C@@]1(C)C1=C(C3=O)C2CCC(=O)[C@@]2(C)C[C@H]1OC(C)=O` (some centres undefined): 1.48 µM (active). `Cn1c(CCCC(=O)O)nc2cc(N(CCCl)CCCl)ccc21`: the Potency is 14.8 µM (active).

As for `C[C@@H]1O[C@@H](O[C@H]2C[C@@H](O)[C@]3(CO)[C@H]4[C@H](O)C[C@]5(C)[C@@H](C6=CC(=O)OC6)CC[C@]5(O)[C@@H]4CC[C@]3(O)C2)[C@H](O)[C@H](O)[C@H]1O`, the Potency was 0.0074 µM (active). In the case of `CCCC(C)(COC(N)=O)COC(=O)NC(C)C` (centres undefined), the Potency entry is “inactive”. As for `COc1ccc(C(=O)c2c(C)n(CCN3CCOCC3)c3ccccc23)cc1`, the entry is “inactive”. Take `Cn1cc(C2=C(c3cn(C4CCN(Cc5ccccn5)CC4)c4ccccc34)C(=O)NC2=O)c2ccccc21`: the Potency was 5.26 µM (active). The same measure for `CNC(=O)c1ccc(N2C(=S)N(c3ccc(C#N)c(C(F)(F)F)c3)C(=O)C23CCC3)cc1F`: 1.32 µM (active).

`COc1ccc2c(c1OC)CN1CCc3cc4c(cc3C1C2)OCO4` (centres undefined): the Potency is 14.8 µM (active). The same measure for `C[C@@H]1[C@@H](CC(C[C@H]2O[C@@H]3O[C@]4(C)CC[C@@H]5[C@H](C)CC[C@@H]([C@H]2C)[C@@]35OO4)C[S+](=O)([O-])c2ccc(COC(=O)N(C)C)cc2)O[C@@H]2O[C@]3(C)CC[C@H]4[C@H](C)CC[C@@H]1[C@@]24OO3` (some centres undefined): 0.296 µM (active). As for `CN(C)[C@@H]1C(=O)C(C(N)=O)=C(O)[C@@]2(O)C(=O)C3=C(O)c4c(O)cccc4[C@@](C)(O)[C@H]3C[C@@H]12`, the entry is “inactive”. On to `CN1CCN(C(=O)O[C@H]2c3nccnc3C(=O)N2c2ccc(Cl)cn2)CC1`, for which the Potency result is “inactive”. As for `CC1=C2C[C@@H]3[C@@H](CC=C4C[C@@H](O)CC[C@@]43C)[C@@H]2CC[C@]12O[C@H]1C[C@H](C)CN[C@H]1[C@H]2C`, the Potency entry was “inactive”. The same measure for `C#CCN(C)[C@H](C)Cc1ccccc1`: “inactive”; for `Cc1sc2c(c1C)C(c1ccc(Cl)cc1)=N[C@@H](CC(=O)OC(C)(C)C)c1nnc(C)n1-2`: 0.187 µM (active). With `O=C1CC[C@@]2(O)[C@H]3Cc4ccc(O)c5c4[C@@]2(CCN3CC2CC2)[C@H]1O5`, the Potency entry is “inactive”. Take `CC(O)(CS(=O)(=O)c1ccc(F)cc1)C(=O)Nc1ccc(C#N)c(C(F)(F)F)c1` (centres undefined): the Potency is 0.166 µM (active). For `O=C(O)C(=O)c1cn(Cc2ccccc2)c2ccc(-c3ccc(OC(F)(F)F)cc3)cc12`, the Potency was 9.35 µM (active). For the compound `COC[C@@H](NC(C)=O)C(=O)NCc1ccccc1`, the Potency result is “inactive”.

Consider `N[C@@H](Cc1ccc(N(CCCl)CCCl)cc1)C(=O)O`, for which the Potency was 7.43 µM (active).

With `CN(C)CCN(C)CCc1ccc(Cl)c(Cl)c1`, the Potency result was “inactive”.
